Pf growth 96h: Primary qHTS for delayed death inhibitors of the malarial parasite plastid, 96 hour incubation; P. falciparum luciferase reporter growth, 96 h; Potency, µM (top dose mostly 28.7 µM), actives largely listed as inhibitors; 6.9% of 320,000 active
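Two parasite generations (96 h, 37 C, 5% CO2) of compound exposure in infected erythrocytes (0.05% parasitemia, 2% hematocrit). Luciferase-reporter P. falciparum; decreased luminescence indicates inhibited growth, aimed at apicoplast-acting delayed death.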
HCV inhibitor: qHTS Assay for Inhibitors of Hepatitis C Virus (HCV) | 3.4% of 340,000 active | AID 651820, 2012 | Potency, µM (top dose mostly 41.8 µM), most hits filed as inhibitors | Huh7.5.1 HCVcc-Cre infection, luciferase reporter, 44 h
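Cells (1,000/well) were plated 4 h before compound, then infected with HCVcc-Cre virus (~0.5 moi). After 44 h further culture, infection was read as luciferase luminescence following a 15 min substrate incubation at room temperature.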
Pf growth 48h: Primary qHTS for delayed death inhibitors of the malarial parasite plastid, 48 hour incubation. 5.9% of 310,000 active. AID 504832, 2011. P. falciparum luciferase growth in erythrocytes, 48 h. Potency, µM (series often up to 28.7 µM), usual class: inhibitors
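Parasite viability was followed by luminescence of a genomically integrated firefly luciferase. Cultures held 0.1% parasitemia at 2% hematocrit (final), incubated under 5% CO2 at 37 C.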
AMA1 RON2 block: qHTS for Inhibitors of AMA1-RON; Towards Development of Antimalarial Drug Lead: Primary Screen. Plasmodium falciparum AMA1 (3D7) - RON2 peptide interaction. AlphaScreen AMA1-biotinylated RON2 peptide binding. Potency, µM (doses to about 58.2 µM), hits mostly inhibitors. 0.2% of 360,000 active. AID 720542, 2013; further: nearly all actives have a fitted effect of over 45% in size
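AMA1 (3D7) with his tag at 25 nM final met compounds first, then biotinylated RON2 peptide at 25 nM; detection used donor plus acceptor beads, 10 µg/mL apiece, read by AlphaScreen after 30 min at room temperature.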
Of the large screens only hits and unclear results are named; the others gave an inactive call. Rows were chosen to be rich in hits. Some 11% of all compounds tested hit in one or more screens of this group. The call rests on the fitted dose curve; in most records, active means well fitted curve in the direction sought with a large enough effect; inconclusive means small, poorly fitted or top-dose-only effect, or another doubt; inactive means no such curve, though single readings can be large; an effect the other way counts as inactive or inconclusive.

COc1ccccc1OCCNc1ccc(S(=O)(=O)N2CCCC2)cn1	HCV inhibitor inconclusive
Cn1nc(C(=O)NCc2ccc(F)cc2)c2c1-c1ccccc1S(=O)(=O)C2	HCV inhibitor 14.1µM
COc1cc(/C=C(\C#N)c2nc3ccccc3[nH]2)c([N+](=O)[O-])cc1OCc1ccccc1	HCV inhibitor 7.08µM, Pf growth 48h 2.62µM
COc1ccc(OC)c(-c2csc(N(C)C(=O)Cc3ccccc3)n2)c1	Pf growth 96h inconclusive, HCV inhibitor inconclusive, Pf growth 48h inconclusive
CCCCCCOc1ccc(C(=O)O)cc1	none
C[C@@H]1CN([C@@H](C)CO)C(=O)c2cc(C#CC3CCCCC3)cnc2O[C@@H]1CN(C)S(=O)(=O)c1ccc(F)cc1	none (no result: Pf growth 96h, HCV inhibitor, Pf growth 48h)
O=C(Nc1ccc(Br)cn1)c1ccc(COc2c(F)c(F)cc(F)c2F)o1	none
COc1ccccc1/C=C1\Oc2cc(OC(=O)N3CCOCC3)ccc2C1=O	HCV inhibitor inconclusive
CC(C)NS(=O)(=O)c1ccc(CCC(=O)Nc2cc(Cl)ccc2Oc2ccccc2)cc1	Pf growth 96h inconclusive, HCV inhibitor 6.31µM (no result: Pf growth 48h)
c1ccc2c(c1)OC(CCCN1CCCCC1)c1ccccc1S2 (centres undefined)	Pf growth 96h 10.4µM, HCV inhibitor 25.1µM, Pf growth 48h 13.1µM
COc1cccc(NC(=S)N2CCN(S(=O)(=O)c3ccc(F)cc3)CC2)c1	Pf growth 96h inconclusive, Pf growth 48h 1.9µM
Cc1cccc(N2C(=O)C(Oc3ccc(Cl)cc3Cl)C2C=O)c1C (centres undefined)	Pf growth 96h inconclusive, HCV inhibitor inconclusive, Pf growth 48h inconclusive
CCCCn1c(N)c(N(CCC(C)C)C(=O)COC(=O)c2ccc([N+](=O)[O-])s2)c(=O)[nH]c1=O	HCV inhibitor inconclusive (no result: Pf growth 96h, Pf growth 48h)
O=C(c1cc2c(s1)-c1ccccc1S(=O)(=O)C2)N1CCN(Cc2ccccc2)CC1	HCV inhibitor 10µM (no result: Pf growth 48h)
CCc1c(C)nc(SCC(=O)N2C(C)CCCC2C)[nH]c1=O (centres undefined)	none
Cc1cc(NC(=O)Nc2ccccc2Cl)no1	Pf growth 96h inconclusive
Cc1cc(C)c(C)c(S(=O)(=O)NCCCn2ccnc2)c1C	Pf growth 96h 6.6µM, Pf growth 48h inconclusive
CC(C)(C)c1cc(NC(=O)Nc2ccc(Cl)cc2Cl)no1	HCV inhibitor inconclusive, Pf growth 48h inconclusive
CCOc1ccccc1NC(=O)CCCn1cc([N+](=O)[O-])cn1	Pf growth 96h 3.3µM
C/C(=N\NC(=S)NCc1ccccc1)c1ccc(C)o1	Pf growth 96h inconclusive, HCV inhibitor inconclusive
O=C(CSc1nnc(Nc2ccccc2)s1)NCC1CCCO1 (centres undefined)	Pf growth 96h inconclusive
Cc1cc(NC(=O)c2cccs2)n(-c2nc3ccccc3[nH]2)n1	HCV inhibitor inconclusive, Pf growth 48h inconclusive
CCCCCOc1ccc(NC2=CC(=O)CCC2)cc1	Pf growth 96h inconclusive, Pf growth 48h 13µM
CCCN1C(=O)/C(=C/c2cc(C)n(C)c2C)SC1=Nc1ccc(OC)cc1	Pf growth 96h 13µM, HCV inhibitor inconclusive, Pf growth 48h inconclusive
Cc1ccc(S(=O)(=O)c2c(C)cc(C)[nH]c2=O)cc1	none
Cc1cccc(NC(=O)c2cc(S(=O)(=O)N3CCOCC3)cn2C)c1C	Pf growth 96h 6.57µM
COc1ccc(-c2csc(N(CC3CCCO3)C(=O)c3cccs3)n2)cc1 (centres undefined)	HCV inhibitor inconclusive (no result: Pf growth 48h)
CCOC(=O)N1CCN(C(=O)CC(C(=O)N2CCc3ccccc32)n2ccnc2)CC1 (centres undefined)	Pf growth 48h 0.0329µM
COc1ccc(NC(=O)CSCC(=O)N2CCN(C(=O)c3ccco3)CC2)cc1	Pf growth 96h inconclusive
Nc1nc(Cl)nc2c1ncn2[C@@H]1O[C@H](CO)[C@H](O)C1F (some centres undefined)	none (no result: HCV inhibitor, AMA1 RON2 block)
CCOC(=O)c1ccc(N2C(=O)c3n[nH]c(C)c3C2c2ccc(OC)cc2OC)cc1 (centres undefined)	Pf growth 96h 11.7µM, Pf growth 48h inconclusive
Oc1cc(OCc2ccccc2)ccc1-c1[nH]ncc1-c1ccccc1	Pf growth 96h inconclusive, Pf growth 48h inconclusive
CCC(COC)NCc1cn(-c2ccc(OC)cc2)nc1-c1cccc(F)c1 (centres undefined)	Pf growth 96h inconclusive, Pf growth 48h 12µM
COc1ccc(S(=O)(=O)N2CCOCC2)cc1NC(=O)COc1ccc(C(C)=O)cc1OC	none
CNNCc1ccc(C(=O)NC(C)C)cc1	Pf growth 96h inconclusive
Cc1ccc(N2CCN(C(=O)c3cc(-c4ccc(F)cc4)[nH]c3C)CC2C)cc1 (centres undefined)	Pf growth 96h inconclusive, HCV inhibitor 11.2µM, Pf growth 48h inconclusive
Cc1noc(C(=O)Nc2cc(Cl)ccc2O)c1Cl	HCV inhibitor inconclusive, Pf growth 48h 5.2µM
CC(C)Cc1cc(C(=O)N2N=C(C(F)F)CC2(O)C(F)F)c2ccccc2n1 (centres undefined)	Pf growth 96h 6.57µM, HCV inhibitor inconclusive, Pf growth 48h 13.1µM
CC1(C)Cc2c(c(N3CCCC3)nc3sc4c(N5CCN(CCO)CC5)ncnc4c23)CO1	HCV inhibitor 2.24µM, Pf growth 48h 8.28µM
Cc1ccc(CN2CC(C(=O)Nc3nnc(SCc4c(Cl)cccc4Cl)s3)CC2=O)cc1 (centres undefined)	Pf growth 96h inconclusive
CCOc1cc(C2c3c(n[nH]c3C)C(=O)N2c2ccc(Br)cc2)ccc1O (centres undefined)	Pf growth 96h 13.1µM, HCV inhibitor 25.1µM
Oc1ccc(-c2nc(-c3ccc(F)cc3)c(-c3ccncc3)[nH]2)cc1	Pf growth 96h 13µM, HCV inhibitor inconclusive, Pf growth 48h inconclusive
CC(C)c1cccc(C(C)C)c1OCCn1ccnc1	Pf growth 48h 13µM
COc1ccc(-n2cc(CNC3CCN(C)CC3)c(-c3cccc(F)c3)n2)cc1	HCV inhibitor 11µM, Pf growth 48h 1.5µM
CC(C)(C)c1cc(NC(=O)Nc2ccc(Br)cc2Cl)no1	Pf growth 96h 13.1µM
N#Cc1c(-n2cccc2/C=N/O)sc2c1CCCC2	Pf growth 96h 14.7µM, AMA1 RON2 block inconclusive
CCN(CC)CCCOC(=O)C(c1ccccc1)c1ccccc1	Pf growth 96h inconclusive, HCV inhibitor 0.56µM, Pf growth 48h inconclusive
COc1ccc(S(=O)(=O)Nc2ccccc2N2CCOCC2)cc1OC	Pf growth 96h inconclusive
COc1ccc2nc(SCCC(=O)O)cc(C)c2c1	none
Cc1ccccc1Cn1c(C)c(C(=O)NCCC#N)sc1=O	none (no result: Pf growth 96h, HCV inhibitor, Pf growth 48h)
C=C(C)COc1ccc(-c2[nH]ncc2-c2ccccc2)c(O)c1	Pf growth 96h inconclusive, Pf growth 48h 10µM
O=C(CSc1ccc(Br)cc1)Nc1ccccc1N1CCOCC1	Pf growth 96h inconclusive, Pf growth 48h inconclusive
CCOC(=O)C1C(c2ccc(O)c(O)c2)NC(=S)NC1(O)C(F)(F)F (centres undefined)	Pf growth 96h 12µM
COc1cc(NC(=S)N2CCN(S(=O)(=O)c3ccccc3)CC2)cc(OC)c1	Pf growth 48h inconclusive
